Measurements reported in PubChem BioAssay AID2606 (The Scripps Research Institute Molecular Screening Center, 2010).
Out of some 320,000 compounds screened, about 160 (0.05%) were called active. This excerpt belongs to a sample that is enriched for actives. Values without a mark were called inactive. No stated cut-off is given here; in the data, active means inhibition above about 38%; inactive means the rest.

biological target: Serine protease Rv3671c (Mycobacterium tuberculosis (strain ATCC 25618 / H37Rv)) (UniProt P9WHR9); test: inhibition of M. tuberculosis membrane protease Rv3671c – biochemical, fluorescence polarization, M. tuberculosis H37Rv, primary screen (AID 2606); details: at 5.96 µM; active compounds read high;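 further: extracellular domain of Rv3671c used as enzyme; 0% = enzyme with DMSO and 100% = no enzyme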
Sequence (P9WHR9 whole entry, looked up, the tested form may be a part): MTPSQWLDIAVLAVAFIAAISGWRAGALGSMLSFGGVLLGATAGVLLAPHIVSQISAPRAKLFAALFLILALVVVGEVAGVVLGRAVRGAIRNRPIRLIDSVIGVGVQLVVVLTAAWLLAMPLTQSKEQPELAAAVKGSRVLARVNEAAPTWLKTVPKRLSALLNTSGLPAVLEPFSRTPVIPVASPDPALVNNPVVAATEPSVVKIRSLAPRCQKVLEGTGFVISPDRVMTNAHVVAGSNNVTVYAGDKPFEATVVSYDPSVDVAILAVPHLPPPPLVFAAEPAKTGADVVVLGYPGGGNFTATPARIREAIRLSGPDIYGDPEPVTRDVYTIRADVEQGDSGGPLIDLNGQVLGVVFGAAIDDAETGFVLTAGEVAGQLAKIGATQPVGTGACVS

With `O=C(CCc1nnc2ccc(NCc3ccccc3Cl)nn12)NCC1CCN(C2CCCC2)C1` (stereo not drawn) as the compound, how does the inhibition read?
Its inhibition is -2.3%.

`Cn1nnnc1SCC(=O)NNC(=O)c1ccc(Br)cc1` was tested. Which inhibition did it give?
The inhibition was -1.13%.

For `Cc1ccccc1CSc1nnc(CCCCCNC(=O)OC(C)(C)C)o1`, which inhibition is on record?
The inhibition was -2.88%.

`Cc1ccc2c(C)c(C(=O)N3CCN(c4ccncc4)CC3)oc2c1C` was tested. Which inhibition did it give?
Its inhibition is 10.5%.

Which inhibition does the source give for `C[C@@H](NC(=O)c1nc[nH]c1C(=O)N1CCN(C(=O)OC(C)(C)C)CC1)c1ccccc1` here?
The inhibition was -6.88%.

`CCCN(CCC)S(=O)(=O)c1ccc(C(=O)NNC(=O)c2cc(OC)c(OC)c(OC)c2)cc1` was tested. Which inhibition did it give?
The inhibition was 2.22%.

With `CSc1ccc(C(=O)C2CCCN(C(=O)c3ccc(C)nc3)C2)cc1` (stereo not drawn) as the compound, how does the inhibition read?
Its inhibition is 1.04%.

For `Cc1ccc(Cl)cc1NC(=O)C1CCN(S(C)(=O)=O)CC1`, which inhibition is on record?
Its inhibition is 5.08%.

`COc1ccccc1OCCNCC(O)COc1cccc2[nH]c3ccccc3c12` (stereo not drawn) was tested. Which inhibition did it give?
Its inhibition is -3.15%.

How did the inhibition turn out when `CCOc1ncccc1C(=O)OCC(=O)c1c[nH]c2ccccc12` was run?
The inhibition was 2.18%.

For `CCO[C@@H]1OC(C(=O)NC2CC2)=C[C@H](C)[C@H]1CCCO`, which inhibition is on record?
The inhibition was 3.42%.

For `CCOc1ccccc1NC(=O)C1CCCN(S(=O)(=O)c2ccccc2)C1` (stereo not drawn), which inhibition is on record?
Its inhibition is -17.1%.

For `CC(=O)N1Cc2ccccc2CC1C(=O)O` (stereo not drawn), which inhibition is on record?
The inhibition was -1.84%.

With `CCOc1ccc(N(CC(=O)Nc2cccc(OC)c2)S(C)(=O)=O)cc1` as the compound, how does the inhibition read?
The inhibition was -3.74%.

Which inhibition does the source give for `C=CCOc1cccc(CNCc2cccnc2)c1` here?
The inhibition was 4.49%.

Which inhibition does the source give for `C[C@H](NS(=O)(=O)c1ccc(Cl)cc1)C(=O)OCC(=O)N1CCOCC1` here?
The inhibition was 3.78%.

`O=C(NCc1ccccc1)c1ccc(CNc2c(N3CCCC3)c(=O)c2=O)cc1` was tested. Which inhibition did it give?
The inhibition was 3.23%.

For `NS(=O)(=O)c1ccc(NC(=S)Nc2ccc(Br)c(Cl)c2)cc1`, which inhibition is on record?
The inhibition was -3.02%.

How did the inhibition turn out when `O=C(Nc1ccc(Br)cc1)c1cc(S(=O)(=O)Nc2ccccn2)ccc1Cl` was run?
The inhibition was -7.4%.

For `CCCCN(CCCC)C(=O)CCS(=O)(=O)c1ccc2c(c1)n(C)c(=O)c(=O)n2C`, which inhibition is on record?
The inhibition was -1.54%.

Which inhibition does the source give for `CCc1ccc(N(C(=O)c2csnn2)C(C(=O)NC2CCCCC2)c2cccnc2)cc1` (stereo not drawn) here?
Its inhibition is -1.12%.

How did the inhibition turn out when `Cc1cc(NC(=O)CCC(=O)N(Cc2ccccc2)C(C(=O)NC2CCCC2)c2ccc(C)o2)no1` (stereo not drawn) was run?
Its inhibition is -5.73%.

With `O=C(CN1C(=O)NC2(CCCC2)C1=O)OCCOc1ccc(F)cc1` as the compound, how does the inhibition read?
The inhibition was 0.5%.

`c1ccc2[nH]c(-c3nc4ccccc4[nH]3)nc2c1` was tested. Which inhibition did it give?
The inhibition was 77.5% (active).

How did the inhibition turn out when `O=C(COc1ccc(-c2ccccc2)cc1)NN=C1CCCC1` was run?
The inhibition was -4.38%.

With `COc1ccc(O[C@H]2C=C[C@@H](c3ccccc3)O[C@@H]2CO/N=C/C[C@@H]2C=C[C@H](OC(C)=O)[C@@H](COC(C)=O)O2)cc1` as the compound, how does the inhibition read?
Its inhibition is -1.84%.

`COc1ccccc1C(=O)Nc1ccc(OCC(=O)N2CCCCC2)cc1` was tested. Which inhibition did it give?
The inhibition was -8.76%.

Which inhibition does the source give for `Cc1cc(F)ccc1S(=O)(=O)Nc1ncnc2scc(-c3ccc(F)cc3)c12` here?
Its inhibition is -10.2%.

`CC(C(=O)N1CCN(c2ccccc2F)CC1)c1ccc([N+](=O)[O-])cc1` (stereo not drawn) was tested. Which inhibition did it give?
The inhibition was 7.31%.

Which inhibition does the source give for `COc1cc([N+](=O)[O-])cc([N+](=O)[O-])c1NC(=O)N1CCOCC1` here?
Its inhibition is 0.53%.

For `Cc1cnc(C(=O)N2CCCC(C(=O)c3ccc(C(F)(F)F)cc3)C2)cn1` (stereo not drawn), which inhibition is on record?
Its inhibition is -4.62%.

With `CCn1c(SCC(=O)Nc2ccc(Br)cc2)nc2sc3c(c2c1=O)CCN(C)C3` as the compound, how does the inhibition read?
The inhibition was -7.34%.

`CCOC(=O)C1CCN(S(=O)(=O)c2ccc3c(c2)N(C(C)=O)CCO3)CC1` was tested. Which inhibition did it give?
The inhibition was 2.87%.

Which inhibition does the source give for `O=C(COC(=O)c1ccc(S(=O)(=O)N2CCc3ccccc3C2)cc1)NC(=O)NCc1ccco1` here?
The inhibition was -44.5%.

`CC(C)(COC(=O)Nc1ccccc1)COC(=O)Nc1ccccc1` was tested. Which inhibition did it give?
Its inhibition is -8%.

With `CNC(=O)/C(C#N)=C/c1c(F)cccc1Cl` as the compound, how does the inhibition read?
The inhibition was -0.68%.

Which inhibition does the source give for `COCCOC(=O)c1sc(=S)n(CCOC)c1N` here?
Its inhibition is 40% (active).

With `CC(=O)OCCOCn1cnn2c(=O)c(Br)c(C)nc12` as the compound, how does the inhibition read?
The inhibition was 9.74%.

For `COc1cc(C(=O)NCc2ccncc2)cc(Br)c1OCc1ccccc1`, which inhibition is on record?
Its inhibition is -8.67%.

For `O=C(CN(c1cc(C(F)(F)F)ccc1Cl)S(=O)(=O)c1ccccc1)NCc1cccnc1`, which inhibition is on record?
Its inhibition is 4.36%.

How did the inhibition turn out when `O=C(c1ccccc1F)N1CCN(S(=O)(=O)c2ccc(Br)cc2)CC1` was run?
The inhibition was -4.63%.

With `C=CC(COCc1ccccc1)N(CC(=O)OC)S(=O)(=O)c1cc(Br)ccc1OC` (stereo not drawn) as the compound, how does the inhibition read?
The inhibition was 0.38%.

With `CC(C)(C)S(=O)(=O)c1ccccc1-c1noc(-c2ccccc2)c1C(N)=O` as the compound, how does the inhibition read?
The inhibition was 8.18%.

`COc1ccc(CCNC(=O)C2CC3Cn4c(nc5cc(C)c(C)cc54)C3N2C)cc1` (stereo not drawn) was tested. Which inhibition did it give?
Its inhibition is -15.6%.

For `Cc1onc(-c2c(F)cccc2Cl)c1C(=O)N(C)CC(=O)Nc1cccc(F)c1`, which inhibition is on record?
Its inhibition is 2.86%.

For `Cc1ccc(OCC(=O)c2cc(C)n(Cc3ccco3)c2C)c([N+](=O)[O-])n1`, which inhibition is on record?
Its inhibition is -2.09%.

Which inhibition does the source give for `CCC(C)CCN1CCN=C1N(C)C` (stereo not drawn) here?
The inhibition was -3.18%.

`Cn1sc(=O)c2cc(S(=O)(=O)NC3CC3)ccc21` was tested. Which inhibition did it give?
Its inhibition is -8.37%.

How did the inhibition turn out when `COc1ccc(/C=C/C(=O)NC(=S)NN2CCCCC2c2cccnc2)cc1` (stereo not drawn) was run?
Its inhibition is -0.41%.

Which inhibition does the source give for `CC1(c2ccccc2)NC(=O)N(CC(=O)N2CC(=O)Nc3ccccc32)C1=O` (stereo not drawn) here?
The inhibition was -3.96%.

For `O=S1(=O)CC(NCc2ccccc2)C(Nc2ccc(Cl)cc2)C1` (stereo not drawn), which inhibition is on record?
Its inhibition is -2.48%.

How did the inhibition turn out when `C=CCN1CCN(C(=O)CCCc2ccccc2)CC1` was run?
The inhibition was -7.87%.

Which inhibition does the source give for `OC(COCc1ccco1)CN1CCN(c2ccccc2)CC1` (stereo not drawn) here?
The inhibition was 5.86%.

How did the inhibition turn out when `O=C(O)c1ccn(COc2ccc(Br)cc2)n1` was run?
The inhibition was 5.52%.

For `O=C1Nc2cc(C(=O)N3CCN(c4ccc(F)cc4)CC3)ccc2NC1CSCc1cccc(F)c1` (stereo not drawn), which inhibition is on record?
The inhibition was -19.6%.

Which inhibition does the source give for `CCn1c(C)nc2cc(C(=O)NNS(=O)(=O)c3ccc(C)cc3C)ccc21` here?
The inhibition was -9.72%.

Which inhibition does the source give for `Cc1ccc2c(c1)N(CCCC(=O)NCc1cccnc1)C(=O)CO2` here?
Its inhibition is 5.63%.

With `O=C(Nc1ccccc1C(=O)O)c1ccc(N2C(=O)C3CC=CCC3C2=O)cc1` (stereo not drawn) as the compound, how does the inhibition read?
Its inhibition is -4.79%.
